Laboratory results as given in the OligoGym collection.
Also: reference of the scale not given here.

Each sequence was assayed against UST (assay: pooled miR-30 sensor sort-seq; sequence = guide strand). Details: shRNA.
Sequence TTGAGGAAATGAACATGTCGAG has a sensor-assay potency score (higher = more potent) of -0.72. TATATTTTTAATCAGTTCCATT was tested, and the sensor-assay potency score (higher = more potent) was -1.14. With TAACAGCAGCACATCTTCCAAC the sensor-assay potency score (higher = more potent) was -0.452. TAAAACTCGTACTCGTATCTCA showed a sensor-assay potency score (higher = more potent) of 0.226. Work on ATCCTGTTCTTCATCGTCGATT yielded a sensor-assay potency score (higher = more potent) of -1.53. Sequence TACCCTGTTGTACACCACCTGG has a sensor-assay potency score (higher = more potent) of -1.05. Sequence TTGTTGTGAATGTCTGATGTGA has a sensor-assay potency score (higher = more potent) of -0.387. In the case of AAATAGTTGGATAAGAACCGGT, the sensor-assay potency score (higher = more potent) is reported as -0.125. For TACTCGTATCTCATCCGCTGGT, the sensor-assay potency score (higher = more potent) was -0.000159. For TTGTACACCACCTGGCTTGGGA, the sensor-assay potency score (higher = more potent) was -0.187.

What follows are sequences tested against UTP18 in the same assay as above. Details: shRNA.
TTTTCCGCTTAGTAGTCTCTGC showed a sensor-assay potency score (higher = more potent) of -0.432. With TTCATCTTCTTCATCCACCCAA the sensor-assay potency score (higher = more potent) was 0.245. With TTTCTTGGAGACAAGAATCTTG the sensor-assay potency score (higher = more potent) was -0.491. Sequence TAGACATAAAGAACCTTGCTGT has a sensor-assay potency score (higher = more potent) of 0.607. Work on TAGTGATACAGCATTATCTAAT yielded a sensor-assay potency score (higher = more potent) of -1.01. For TTTATGAGCAAGAAGGACCCAT, the sensor-assay potency score (higher = more potent) was 0.234. Sequence TTTTTCATCATATCCTTCCGAA has a sensor-assay potency score (higher = more potent) of 0.00107. For TTTGCAACAAATCATCTTCATC, the sensor-assay potency score (higher = more potent) was -0.536. For ATTAGCACTAAAACAAGCCTTA, the sensor-assay potency score (higher = more potent) was 0.102. For TTAATCCATATAAACTGCCTTC, the sensor-assay potency score (higher = more potent) was -0.603. TTCATCTTCAAGATTCCTCTTG showed a sensor-assay potency score (higher = more potent) of 0.439. With TTCACTAGCATTTTTCATCATA the sensor-assay potency score (higher = more potent) was -0.646.

What follows are sequences tested against UTP3 in the same assay as above. Details: shRNA.
For TTTCACTGAAACTTTAGCCAAA, the sensor-assay potency score (higher = more potent) was -0.944. Sequence TTTCTCTTTAGCTTTTGCCTGT has a sensor-assay potency score (higher = more potent) of 0.173. In the case of TTTCGGTAGGTAACAAGCCTTT, the sensor-assay potency score (higher = more potent) is reported as -1.19. Work on TTTACGAACTTCACGAACCTGG yielded a sensor-assay potency score (higher = more potent) of -0.0211. Sequence ATCATCTCCATTTTCGTCGGTG has a sensor-assay potency score (higher = more potent) of -0.329. TAAGTGTCAACAGATGACGAAT showed a sensor-assay potency score (higher = more potent) of -1.16. Work on TTTCTTTACAGCATCATCCTTA yielded a sensor-assay potency score (higher = more potent) of 0.221. TATTTCTTTATAGTACTTCAGT was tested, and the sensor-assay potency score (higher = more potent) was -0.591. TTCGTCGTCCTCATCGTCCATA gave a sensor-assay potency score (higher = more potent) of -0.923. TGAAACTTTAGCCAAATCCTTC showed a sensor-assay potency score (higher = more potent) of -1.04. In the case of TTGATAGGTAATAGCTCTCTTT, the sensor-assay potency score (higher = more potent) is reported as -1.33. Work on TATAGTACTTCAGTTTTGCTTT yielded a sensor-assay potency score (higher = more potent) of -0.531.

What follows are sequences tested against UTS2D in the same assay as above. Details: shRNA.
Sequence TCTTTTAGCTTTTCCAGCTGGT has a sensor-assay potency score (higher = more potent) of 0.0536. For ATTTTTATTCAGTAGAGCCAGC, the sensor-assay potency score (higher = more potent) was -1.2. ATTTGTATATTTTTTATCTGGA gave a sensor-assay potency score (higher = more potent) of -0.591. AAAGTTAGGAGTCCAAAGCAAA showed a sensor-assay potency score (higher = more potent) of -1.56. With TTTTAGCTTTTCCAGCTGGTTA the sensor-assay potency score (higher = more potent) was -0.983. TTGTAAAAAAATCAACACGGAT showed a sensor-assay potency score (higher = more potent) of -1.39.
